# Laboratory results published in PubChem BioAssay (NCI).
# This is part of a sample that, as a whole, favours compounds with a hit. Of some 83,000 tested, about 20% had one in any assay.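 A percent growth of 40 corresponds to 60% growth inhibition; 0 means no net growth; -100 means all cells died. Active threshold: below 10.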 Unmarked numbers belong to inactive results. The source made the active and inactive calls.
# What was measured:
# Experiment in all cases: NCI-60 one-dose screen, 48 h (100 = growth as untreated, 0 = no growth, -100 = all killed)
# Settings in all cases: 10 µM
# [1] = test system: HT29 colon
# [2] = test system: SNB-75 CNS
# [3] = test system: SNB-19 CNS
# [4] = test system: U251 CNS
# [5] = test system: PC-3 prostate
# [6] = test system: SK-MEL-5 melanoma
# [7] = test system: UACC-62 melanoma
# [8] = test system: LOX IMVI melanoma
# [9] = test system: SK-MEL-28 melanoma
# [10] = test system: SK-MEL-2 melanoma
# [11] = test system: SN12C renal
# [12] = test system: UO-31 renal
# [13] = test system: ACHN renal
# [14] = test system: CAKI-1 renal
# [15] = test system: A498 renal
# [16] = test system: CCRF-CEM leukemia
# [17] = test system: MOLT-4 leukemia
# [18] = test system: SR leukemia
# [19] = test system: TK-10 renal
# [20] = test system: EKVX NSCLC
Structure (SMILES),growth [1],growth [2],growth [3],growth [4],growth [5],growth [6],growth [7],growth [8],growth [9],growth [10],growth [11],growth [12],growth [13],growth [14],growth [15],growth [16],growth [17],growth [18],growth [19],growth [20]
CN(C)N=Nc1nn(C(=O)Nc2ccc(Cc3ccccc3)cc2)c2ccccc12,41%,101%,64%,67.9%,29.5%,-37.5% (active),-8.25% (active),1.48% (active),43.2%,58.4%,58.9%,41.9%,34.3%,15.5%,82.4%,64.8%,64.1%,59.8%,,
CCCCC(CCCCCC(CCCC)NCc1ccc2c(c1)OCO2)NCc1ccc2c(c1)OCO2 (stereo not drawn),-100% (active),-100% (active),-100% (active),-95.3% (active),-100% (active),-100% (active),-95.4% (active),-96.8% (active),-100% (active),-87.2% (active),-92.6% (active),-100% (active),-100% (active),-87.9% (active),,-32.8% (active),-66.7% (active),-64.8% (active),-88% (active),
CCOCC(=O)C(C#N)c1ccc(Cl)c(Cl)c1 (stereo not drawn),104%,78.2%,107%,94.7%,87%,96%,95.4%,100%,100%,115%,97.8%,82.8%,91.3%,90%,,86.8%,101%,88.2%,105%,
COc1cc(-c2cc(/C=C/C(=O)c3ccc(Cl)c(Cl)c3)[nH]n2)cc(OC)c1OC,58.3%,75.4%,68%,43.8%,55%,84.1%,81.6%,29.6%,96.1%,86.7%,64.3%,54.1%,81.5%,82.9%,70.6%,3% (active),54.4%,-6.68% (active),,
CCN(CC)Cc1cc(Nc2ccnc3cc(Cl)ccc23)ccc1OC,33.7%,86.8%,94.1%,82%,66.7%,91.6%,104%,47.7%,108%,,91.2%,55.9%,97%,102%,,69.1%,78.9%,83.2%,94.9%,97.2%
Cc1cccc(Cl)c1NC(=O)c1ccc2nc(NC(=O)NC3CCN(C)CC3)sc2c1,29.6%,6.73% (active),102%,80.5%,69.7%,71.6%,106%,79.7%,108%,,73.8%,84.1%,102%,100%,,83%,77.9%,86.7%,83.8%,90.9%
COc1cc(/C=N/NC(=O)c2ccccc2Nc2cccc(C(F)(F)F)c2)cc(OC)c1OC,8.62% (active),4.15% (active),61.4%,-32.1% (active),-35.3% (active),29.2%,10.3%,11.9%,39.3%,,57.4%,41.4%,2.47% (active),29.2%,-13.2% (active),,28.3%,-4.43% (active),-18.2% (active),53.5%
CO/N=C(/C(=O)NC1C(=O)N2C(C(=O)O)=C(COC(N)=O)CSC12)c1ccco1 (stereo not drawn),111%,91.6%,95.5%,107%,101%,110%,103%,102%,114%,,104%,83.3%,98.3%,91.3%,102%,,111%,106%,104%,99.4%
O=C1OCC2=C1C(c1ccc(Cl)c(Cl)c1)c1cc3c(cc1N2CCO)OCCO3 (stereo not drawn),2.95% (active),30.3%,33.1%,18.2%,19.1%,29.9%,22.5%,44.3%,53%,,41.7%,22%,46.2%,34.1%,-5.46% (active),7.16% (active),19.9%,27.9%,57%,42.3%
Nc1ncnc2[nH]c(=O)[nH]c12,105%,84.6%,97.5%,97.8%,201%,100%,92.3%,95.2%,107%,,90.9%,105%,98.9%,6.82% (active),128%,125%,138%,26.1%,99.3%,83.2%
O=C(CNC(=O)OCc1ccccc1)NCC(=O)Oc1ccc([N+](=O)[O-])cc1,98.7%,109%,111%,11.8%,89.8%,98.1%,107%,87.6%,104%,,112%,86.4%,105%,101%,85%,109%,99.7%,101%,90.3%,101%
O=[N+]([O-])c1cccc(-c2ncc(-c3ccc(Cl)cc3Cl)[nH]2)c1,-65.2% (active),90.6%,96.7%,-100% (active),-82.6% (active),94.7%,63.4%,-100% (active),92.8%,,80.9%,60.4%,-2.82% (active),100%,104%,,22.1%,-36.6% (active),20.1%,91.5%
CC(=O)c1nc2ccccc2n1CCN1CCN(C)CC1,-3.6% (active),6.87% (active),73.7%,28.4%,33.4%,38.5%,50.7%,36.7%,48%,25.4%,46.7%,53.1%,78%,94.1%,36.6%,,49.9%,6.52% (active),,
O=[N+]([O-])c1ccc(Oc2cccnc2)c([N+](=O)[O-])c1,-4.49% (active),87.7%,106%,85.7%,83.1%,79.1%,84.5%,24.1%,97.6%,,97%,58.3%,72.4%,-9.25% (active),89.3%,20.1%,76.4%,21.1%,67.5%,93.9%
CCCCCCCCCCCCCCCCCC(=O)OCCCCCCC,102%,98.3%,116%,100%,92.9%,110%,110%,96.5%,122%,,105%,87.6%,107%,88%,,85%,,,113%,90.8%
CSc1nc(=O)n(Cc2ccc(F)cc2)c(=O)n1Cc1ccc(C)cc1,101%,74.9%,100%,94.7%,88.5%,107%,93.5%,90.9%,108%,108%,96.3%,80.1%,101%,84.9%,106%,98.5%,92.4%,84.4%,,
COc1cc(-c2nc(-c3nnc(-c4ccc(F)c(Cl)c4)o3)c3ccccn23)cc(OC)c1OC,15.2%,3.25% (active),4.53% (active),31.8%,56.1%,39.7%,33.9%,58.2%,41.4%,,43.9%,29.5%,10.7%,58%,40.6%,68.6%,67%,42.4%,56.7%,64.2%
